Test results published in PubChem BioAssay AID1159580 (chemical genetic matrix, 2015).
Hit rate of the full screen: of about 5,500 compounds, about 2,000 (36%) were called active. Another 18% or so got no clear call; they are omitted. No stated cut-off is given here; in the data, active means normalized growth mostly below about 0.91 (no sharp cut-off); inconclusive means no clear call, values can overlap the other calls; inactive means mostly above about 0.92. The list shows a part of the results.

Test: chemical genetic growth profiling, strain panel (AID 1159580);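 further: tested at 20 µM; growth read once vehicle control cultures reached saturation at 30 °C; 1 = growth at the plate median or of vehicle wells; lower values mean less growth of the strain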
Settings: S. cerevisiae deletion strains, growth OD

Measured: normalized growth

Oc1ccc2c3c1O[C@H]1c4[nH]c5ccccc5c4C[C@@]4(O)C(C2)N(CC2CC2)CCC314 (stereo not given in full)
inactive: locus YAL013W, strain DEP1, active compounds read low 0.989 | locus YAL040C, strain CLN3, active compounds read low 1 | locus YCL061C, strain MRC1 (second series), active compounds read low 1.01 | locus YDR363W, strain ESC2, active compounds read low 1.02 | locus YER002W, strain NOP16, active compounds read low 1.02 | locus YGR078C, strain PAC10, active compounds read low 1.02 | locus YMR263W, strain SAP30, active compounds read low 1.01 | locus YMR307W, strain GAS1, active compounds read low 0.993 | locus YNL175C, strain NOP13, active compounds read low 1.02 | locus YNL197C, strain WHI3, active compounds read low 1 | locus YNL224C, strain SQS1, active compounds read low 1.01 | locus YNL322C, strain KRE1, active compounds read low 0.999 | locus YOR083W, strain WHI5 (second series), active compounds read low 1.01 | locus YPL055C, strain LGE1, active compounds read low 0.987

Fc1ccc(NC(=S)N2CCCN(Cc3ccc(Cl)cc3Cl)CC2)cc1
active: locus YLR113W, strain HOG1, active compounds read low 0.821
inactive: locus YAR019C, strain CDC15, active compounds read low 0.989 | locus YBL105C, strain PKC1, active compounds read low 0.984 | locus YBR135W, strain CKS1, active compounds read low 0.992 | locus YBR136W, strain MEC1, active compounds read low 0.985 | locus YBR160W, strain CDC28, active compounds read low 0.982 | locus YDL017W, strain CDC7, active compounds read low 0.982 | locus YDL028C, strain MPS1, active compounds read low 0.99 | locus YDL101C, strain DUN1, active compounds read low 0.985 | locus YDL108W, strain KIN28, active compounds read low 0.992 | locus YDL132W, strain cdc53, active compounds read low 0.989 | locus YDL214C, strain PRR2, active compounds read low 0.987 | locus YDR052C, strain DBF4, active compounds read low 0.986 | locus YDR054C, strain cdc34, active compounds read low 0.982 | locus YDR226W, strain ADK1, active compounds read low 0.973 | locus YDR477W, strain SNF1, active compounds read low 1 | locus YER123W, strain YCK3, active compounds read low 1.02 | locus YER133W, strain GLC7, active compounds read low 1 | locus YFL009W, strain cdc4, active compounds read low 0.992 | locus YFL029C, strain CAK1, active compounds read low 0.979 | locus YFR003C, strain YPI1, active compounds read low 0.984 | locus YFR019W, strain FAB1, active compounds read low 0.998 | locus YFR028C, strain CDC14, active compounds read low 0.997 | locus YGR040W, strain KSS1, active compounds read low 1.01 | locus YGR052W, strain FMP48, active compounds read low 1.09 | locus YGR092W, strain DBF2, active compounds read low 1.01 | locus YHR030C, strain SLT2, active compounds read low 0.903 | locus YHR079C, strain IRE1, active compounds read low 0.964 | locus YHR082C, strain KSP1, active compounds read low 1.15 | locus YHR205W, strain SCH9, active compounds read low 0.989 | locus YIL147C, strain SLN1, active compounds read low 0.977 | locus YJL095W, strain BCK1, active compounds read low 1.02 | locus YJL128C, strain PBS2, active compounds read low 0.959 | locus YJL157C, strain FAR1, active compounds read low 1.01 | locus YJR016C, strain ILV3, active compounds read low 0.992 | locus YJR066W, strain TOR1 (second series), active compounds read low 0.966 | locus YJR066W, strain TOR1, active compounds read low 1.11 | locus YKL048C, strain ELM1, active compounds read low 0.981 | locus YKL067W, strain YNK1, active compounds read low 0.989 | locus YKL101W, strain HSL1, active compounds read low 0.987 | locus YKL193C, strain SDS22, active compounds read low 0.994 | locus YKL203C, strain TOR2, active compounds read low 1.05 | locus YLR133W, strain CKI1, active compounds read low 1.01 | locus YLR403W, strain SFP1, active compounds read low 1.01 | locus YML070W, strain DAK1, active compounds read low 1 | locus YMR001C, strain CDC5, active compounds read low 0.992 | locus YMR205C, strain PFK2 (second series), active compounds read low 0.994 | locus YMR277W, strain FCP1, active compounds read low 0.992 | locus YNL006W, strain LST8, active compounds read low 0.987 | locus YNL020C, strain ARK1, active compounds read low 1 | locus YNL161W, strain CBK1, active compounds read low 0.98 | locus YNL183C, strain NPR1, active compounds read low 1.09 | locus YNL207W, strain RIO2, active compounds read low 0.984 | locus YNL222W, strain SSU72, active compounds read low 0.992 | locus YNL307C, strain MCK1 (second series), active compounds read low 1 | locus YOL078W, strain AVO1, active compounds read low 0.996 | locus YOL136C, strain PFK27, active compounds read low 1.01 | locus YOR061W, strain CKA2, active compounds read low 1.01 | locus YOR119C, strain RIO1, active compounds read low 1.08 | locus YOR231W, strain MKK1, active compounds read low 0.985 | locus YOR329C, strain SCD5, active compounds read low 0.986 | locus YPL031C, strain PHO85, active compounds read low 1.02 | locus YPL153C, strain RAD53, active compounds read low 1.02 | locus YPL204W, strain HRR25, active compounds read low 0.982 | locus YPL209C, strain IPL1, active compounds read low 0.983 | locus YPL256C, strain CLN2, active compounds read low 0.888 | locus YPR025C, strain CCL1, active compounds read low 0.987 | locus YPR106W, strain ISR1, active compounds read low 0.99 | locus YPR111W, strain DBF20, active compounds read low 0.975 | strain NNK1, active compounds read low 0.983 | strain TSCII, active compounds read low 0.984
